D2 ag-1 = HTS Assay for Allosteric Agonists of the Human D2 Dopamine Receptor: Primary Screen for Agonists; HEK293 T-REx D2 cells, calcium flux agonist mode; activation, % at 2 µM; 340,000 tested, 0.53% active; AID 485358, 2010;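 active means activation over 3 SD above normal in the single-dose calcium agonist read, cut at about 30% in these data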
Target sequence (P14416 whole entry, looked up): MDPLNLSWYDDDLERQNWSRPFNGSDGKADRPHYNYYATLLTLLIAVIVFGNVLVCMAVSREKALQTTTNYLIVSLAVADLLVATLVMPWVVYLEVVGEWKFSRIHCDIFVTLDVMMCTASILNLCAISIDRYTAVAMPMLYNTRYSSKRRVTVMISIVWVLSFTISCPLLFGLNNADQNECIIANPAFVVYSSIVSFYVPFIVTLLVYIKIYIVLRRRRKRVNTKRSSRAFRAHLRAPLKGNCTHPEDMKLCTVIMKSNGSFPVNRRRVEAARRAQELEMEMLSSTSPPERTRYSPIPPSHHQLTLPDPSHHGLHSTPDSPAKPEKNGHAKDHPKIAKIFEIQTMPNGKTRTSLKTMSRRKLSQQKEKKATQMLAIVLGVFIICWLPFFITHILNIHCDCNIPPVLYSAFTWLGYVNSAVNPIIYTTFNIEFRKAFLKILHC
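Tetracycline-induced HEK293 T-REx cells with force-coupled D2 receptor, plated overnight at 30 C, loaded with no-wash calcium dye. After a 10 s baseline, compound was pin-added and calcium flux read kinetically for 180 s; calcium rises flagged agonists.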
D2 ag-2 = Beta-Arrestin HTS for Positive Allosteric Modulators of the Human D2 Dopamine Receptor: Agonists. AID 624465, 2012. activation, % (test concentration not listed). D(2) dopamine receptor (Homo sapiens), P14416. DiscoveRx PathHunter D2 beta-arrestin, luminescence, 90 min; 100% = 57 uM dopamine signal. 360,000 tested, 0.084% active; in the data active means activation above about 40%
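DiscoveRx PathHunter D2 beta-arrestin cells (2,100/well) attached overnight, then compound-stimulated 90 min at 37 C in HBSS/10 mM HEPES/0.1% Tween-20 buffer; beta-galactosidase complementation read by luminescence after 1 h at ambient temperature. Dopamine 57 uM final (EC100) as control.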
D2 PAM-1 = HTS Assay for Positive Allosteric Modulators of the Human D2 Dopamine Receptor: Primary Screen for Potentiators; D(2) dopamine receptor (Homo sapiens), P14416; AID 485347, 2010; HEK293 T-REx D2, calcium flux, EC20 dopamine potentiation; potentiation, % at 10 µM; 340,000 tested, 0.34% active;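 active means potentiation over 3 SD above the plate norm, cut at about 30% in these data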
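Potentiation of an EC20 dopamine calcium response is measured in a force-coupled, tetracycline-inducible Hek293 Trex D2 line. Compound-only kinetic reads over 180 s flag agonists before dopamine addition.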
D2 PAM-2 = Beta-Arrestin HTS for Positive Allosteric Modulators of the Human D2 Dopamine Receptor: Potentiators; D(2) dopamine receptor (Homo sapiens), P14416; DiscoveRx D2 beta-arrestin cells, luminescence, 90 min; 100% = 57 uM dopamine signal; potentiation, % (test concentration not listed); 360,000 tested, 0.23% active; AID 624464, 2012; in the data active means potentiation above about 50%
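PathHunter beta-arrestin assay in DiscoveRx D2 cells. Compounds were added with an EC20 of dopamine (50 nM final) for 90 min at 37 deg C. Luminescence was read 1 h after detection reagent, with 57 uM dopamine as the EC100 control.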
D2 antag = HTS Assay for Allosteric Antagonists of the Human D2 Dopamine Receptor: Primary Screen for Antagonists | D(2) dopamine receptor (Homo sapiens), P14416 | HEK293 TREx D2 cells, calcium flux, dopamine EC80 | inhibition, % at 10 µM | 340,000 tested, 2% active | AID 485344, 2010; in the data active means inhibition above about 30%; inactive means below that, where a call was filed
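Calcium mobilization kinetics were recorded at 1 s intervals in tetracycline-induced HEK293 T-REx D2 cells, first for 180 s after compound addition and then 180 s after EC80 dopamine.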
Numbers stand for hits. Shown are actives, neighbours in structure and some others; about 2.4% of the full set was active somewhere.

How did COc1ccccc1C(=O)Nc1ccnn1C1CCN(Cc2cc(C)c(C)cc2C)CC1 do in these assays?
D2 ag-1: inactive; D2 ag-2: inactive; D2 PAM-1: inactive; D2 PAM-2: inactive; D2 antag: 53

How did Cc1nn(-c2ccccc2)c(C)c1/C=N/NC(=O)CSc1nnc(-c2ccccc2)n1-c1ccc(Cl)cc1 do in these assays?
D2 ag-1: inactive; D2 ag-2: inactive; D2 PAM-1: 35.0; D2 PAM-2: inactive; D2 antag: inactive

Results for COc1ccccc1C(=O)Nc1ccnn1C1CCN(Cc2cn(C)c3ccccc23)CC1 ?
D2 ag-1: inactive; D2 ag-2: inactive; D2 PAM-1: inactive; D2 PAM-2: inactive; D2 antag: 62

Results for C=CCn1c(O)c(C(CC)=NCc2cccnc2)c(=O)[nH]c1=O ?
D2 ag-1: inactive; D2 ag-2: inactive; D2 PAM-1: inactive; D2 PAM-2: inactive; D2 antag: 42.0

Results for O=C(Nc1ccc(N2CCCCC2)cc1)c1cccnc1 ?
D2 ag-1: inactive; D2 ag-2: inactive; D2 PAM-1: inactive; D2 PAM-2: inactive; D2 antag: 34

How did Cc1noc(C)c1C(=O)N1CCN(c2ccc(OCc3ccccc3)cc2)CC1 do in these assays?
D2 ag-1: inactive; D2 ag-2: inactive; D2 PAM-1: inactive; D2 PAM-2: inactive; D2 antag: inactive

Results for O=C(c1cc(C2CC2)nn1-c1ccccc1)N1CCN(Cc2c(F)cccc2Cl)CC1 ?
D2 ag-1: inactive; D2 ag-2: inactive; D2 PAM-1: inactive; D2 PAM-2: inactive; D2 antag: inactive

What do the screens show for `Cc1cnc(C(=O)OCC(=O)NC(C)CCc2ccccc2)cn1` (stereo unspecified)?
D2 ag-1: inactive; D2 ag-2: inactive; D2 PAM-1: inactive; D2 PAM-2: inactive; D2 antag: 34.1

Results for Fc1ccc(N2CCN(C3CCC(c4ccccc4)CC3)CC2)cc1 (stereo unspecified) ?
D2 ag-1: inactive; D2 ag-2: inactive; D2 PAM-1: inactive; D2 PAM-2: inactive; D2 antag: 53.3

How did COc1ccc(N2CCN(C(=O)COC(=O)CCc3ccccc3)CC2)cc1 do in these assays?
D2 ag-1: inactive; D2 ag-2: inactive; D2 PAM-1: inactive; D2 PAM-2: inactive; D2 antag: inactive

How did COc1ccc2c(c1)CC(NC(=O)Nc1ccc(Br)c(C)c1)CO2 (stereo unspecified) do in these assays?
D2 ag-1: inactive; D2 PAM-1: inactive

How did O=C(c1cncc(Br)c1)N1CCN(S(=O)(=O)c2ccccc2C(F)(F)F)CC1 do in these assays?
D2 ag-1: inactive; D2 ag-2: inactive; D2 PAM-1: inactive; D2 PAM-2: inactive; D2 antag: 40.4

What do the screens show for `Cc1ccc(CSc2sc(C(=O)c3ccccc3)c(N)c2C#N)cc1`?
D2 ag-1: inactive; D2 ag-2: inactive; D2 PAM-1: inactive; D2 PAM-2: inactive; D2 antag: inactive

Results for Cc1ccc(NC(=O)CSCC(=O)NNC(=O)c2nn(C)c(=O)c3ccccc23)cc1 ?
D2 ag-1: inactive; D2 ag-2: inactive; D2 PAM-1: inactive; D2 PAM-2: inactive; D2 antag: inactive

Results for CC(C)NC(=O)/C(=N\O)c1ccccc1 ?
D2 ag-1: inactive; D2 ag-2: inactive; D2 PAM-1: inactive; D2 PAM-2: inactive; D2 antag: 32

How did O=C(CN1CCN(S(=O)(=O)c2ccc(Cl)cc2)CC1)Nc1ccc(F)cc1F do in these assays?
D2 ag-1: inactive; D2 ag-2: inactive; D2 PAM-1: inactive; D2 PAM-2: inactive; D2 antag: 39.0

What do the screens show for `COc1cc(OC)c2c(C)cc(=O)oc2c1C(CCN1CCOCC1)c1ccc2c(c1)OCO2` (stereo unspecified)?
D2 ag-1: inactive; D2 ag-2: inactive; D2 PAM-1: inactive; D2 PAM-2: inactive; D2 antag: inactive

Results for Cc1cccc(NC(=O)c2cn(-c3ccccc3)nc2-c2ccccc2)c1 ?
D2 ag-1: inactive; D2 ag-2: inactive; D2 PAM-1: inactive; D2 PAM-2: inactive; D2 antag: 40

Results for CC(=O)CSc1nc2c(c(=O)[nH]c(=O)n2C)n1CCCc1ccccc1 ?
D2 ag-1: inactive; D2 ag-2: inactive; D2 PAM-1: inactive; D2 PAM-2: inactive; D2 antag: inactive

What do the screens show for `CCCc1cc(=O)[nH]c(SCC(=O)NC2CCCCCCC2)n1`?
D2 ag-2: inactive; D2 PAM-2: inactive
